# In all, about 110,000 compounds went through this assay and about 230 (0.21%) showed an effect of 50% or more. Shown is part of a subset that was picked to be rich in strong results.
# Target: DPAP1 (Plasmodium falciparum, UniProt Q8IIJ9)
# Experiment: primary screen, percent inhibition; read by cleavage of a fluorogenic dipeptide substrate; higher = more effect of the substance
# Design: species or system P. falciparum D10 trophozoite lysates; single well
# 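Further: 30 min substrate incubation versus DMSO and 10 µM JCP410 controls.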
# Sequence of DPAP1 (Q8IIJ9 whole entry, looked up): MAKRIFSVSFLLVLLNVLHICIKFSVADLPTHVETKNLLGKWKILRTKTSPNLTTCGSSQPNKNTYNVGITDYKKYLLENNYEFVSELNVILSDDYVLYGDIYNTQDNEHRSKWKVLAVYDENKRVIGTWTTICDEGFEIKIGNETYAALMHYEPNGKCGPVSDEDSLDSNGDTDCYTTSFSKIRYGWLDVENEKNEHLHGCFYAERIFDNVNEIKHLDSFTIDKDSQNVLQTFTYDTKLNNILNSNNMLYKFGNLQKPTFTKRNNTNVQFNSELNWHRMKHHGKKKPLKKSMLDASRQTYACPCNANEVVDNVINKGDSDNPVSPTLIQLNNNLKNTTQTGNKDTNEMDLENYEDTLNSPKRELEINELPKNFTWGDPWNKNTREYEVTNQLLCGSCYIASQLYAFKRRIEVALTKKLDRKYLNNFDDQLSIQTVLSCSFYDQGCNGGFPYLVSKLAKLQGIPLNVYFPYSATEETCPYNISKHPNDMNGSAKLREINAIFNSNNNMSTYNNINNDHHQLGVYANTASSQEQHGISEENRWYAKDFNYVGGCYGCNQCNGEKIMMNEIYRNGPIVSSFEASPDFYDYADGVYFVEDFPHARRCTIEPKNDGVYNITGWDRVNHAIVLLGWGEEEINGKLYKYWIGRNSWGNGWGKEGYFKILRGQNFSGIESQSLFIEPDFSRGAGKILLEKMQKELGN
row,Structure (SMILES),% Inhibition @ 10 uM
1,CCOC(=O)c1cc(-c2ccccc2)n(CCC(=O)N2CCCC(C)C2)c1C (centres unmarked),1.2%
2,CCCCNC(=O)c1cnn2c(C(F)F)cc(-c3ccccc3)nc12,4.08%
3,COc1ccccc1/C=C/c1nn2c(C)nnc2s1,2.29%
4,Cc1cc(C)c2oc(C(=O)Nc3nnc(C(C)C)s3)cc(=O)c2c1,53.6%
5,Cc1nc2c(c(C)nn2-c2ccccc2)c(C)c1CCC(=O)NCCC(C)C,2.57%
6,CCCn1c(=N)c(S(=O)(=O)c2ccc(C)cc2)cc2c(=O)n3ccccc3nc21,3.99%
7,CC(C)C[C@H](NC(=O)c1cc2cc(OCCN3CCOCC3)ccc2o1)C(=O)NC1COCC1=O (some centres unmarked),-8.26%
8,CC(C)n1c(NC2CCCCC2)nc2c1c(=O)[nH]c(=O)n2C,-1.11%
9,CC(=O)c1cccc(NS(=O)(=O)c2ccc(Oc3ccccc3Cl)cc2)c1,-3.87%
10,Cc1nc2c(c(C)c1CCC(=O)N1CCN(C3CCCCC3)CC1)c(=O)n(C)c(=O)n2C,52.7%
11,CN1CSC2=C(C#N)C(c3ccc(Br)cc3)CC(=O)N2C1 (centres unmarked),43.4%
12,CCCCc1nc(N)c(C#N)c(-c2ccccc2)c1CCC,97.8%
13,CC(Sc1nc(-c2cccnc2)ccc1C#N)C(=O)O (centres unmarked),-3.63%
14,Cc1cc(C)c2c(=O)n(CC(=O)NCCc3ccc(Cl)cc3)sc2n1,15.6%
15,Cc1cc2c(c(S)n1)C(=O)O/C2=C\c1c[nH]nc1-c1cccs1,43.6%
16,NC(=O)c1c(NC(=O)COc2ccc(Cl)cc2)sc2c1CCCCC2,65.1%
17,COc1ccc(-c2cc(-c3ccccc3)nc(SCC(=O)N3CCOCC3)c2C#N)cc1,5.24%
18,Cc1nc2c3ccccc3n3c(CCCC(=O)NC4CCN(Cc5ccccc5)CC4)nnc3n2n1,2.04%
19,Fc1ccc2c(c1)c1nnc(S)nc1n2CCc1ccccc1,10.9%
20,COc1cc(C2NCCc3c2[nH]c2ccccc32)ccc1OC(C)C (centres unmarked),1.02%
21,N#CC1=C(N)SC(N)=C(C#N)C1c1cccc(Cl)c1,19.5%
22,Cc1nnc(NC(=O)CSc2nnc(CNC(=O)COc3ccc(Cl)cc3)o2)s1,-5.27%
23,Cc1ccc2[nH]c(SCC(=O)Nc3ccc(Cl)cc3)nc2c1,5.24%

row,Structure (SMILES),% Inhibition @ 10 uM
1,CSc1ccc(CN2CCN(c3cccc(Cl)c3)CC2)cc1,0.847%
2,CC(C)C(NS(=O)(=O)c1cccs1)C(=O)NCc1ccccc1Cl (centres unmarked),-4.07%
3,Cc1ccc(-c2cc(C(F)F)n3ncc(C(=O)N4CCc5ccccc5C4)c3n2)cc1,0.778%
4,O=C(Cn1ncc2c3ccccc3nc-2c1O)N1CCC(c2ccccc2)C1 (centres unmarked),2.36%
5,CCCN1CCC(N2CCC(C)CC2)CC1,-3.74%
6,Cc1ccccc1-c1ccccc1N,-0.305%
7,Cc1ccc(S(=O)(=O)c2cc3c(=O)n4ccccc4nc3n(CCO)c2=N)cc1,-4.59%
8,CCOC(=O)c1sc(-c2ccccc2)nc1-c1ccc([N+](=O)[O-])cc1,2.86%
9,COc1cc(CN(C(=S)NCC(=O)NC2CCCC2)C2CCCC2)cc(OC)c1OC,1.27%
10,c1ccc2c(c1)ncn2Cc1nnc2sc(-c3ccc4c(c3)OCCO4)nn12,45%
11,Cc1nsc2ccc3ccccc3c12,3.36%
12,O=C(c1ccco1)N1CCN(C2CCC(c3ccccc3)CC2)CC1 (centres unmarked),-0.274%
13,CCCCCCc1cc2cc(C(=O)O)c(=O)oc2cc1O,4.08%
14,COc1ccc(-n2c(=S)[nH]c3sc4c(c3c2=O)CCCCC4)cc1,12.4%
15,C#CCSc1nc(-c2ccccc2)cc(C(F)(F)F)c1C#N,-10.2%
16,Cc1cc(/C=C2/C(=N)N3C(=NC2=O)SN=C3S(=O)(=O)C(C)C)c(C)n1Cc1ccccc1,-7.21%
17,Cc1sc2[nH]c(=O)n(-c3ccc(Cl)c(Cl)c3)c(=O)c2c1C,-0.711%
18,CCCSc1nc(N)c2c3c(sc2n1)CCCC3,10.6%
19,CCc1nn(CCCC(=O)NC2CCCCC2C)c(=O)c2cc3occc3n12 (centres unmarked),-0.281%
20,CCn1c(=S)[nH]c2sc3c(c2c1=O)CCC3,64.7%
21,COc1cccc(C(=O)Nc2ccc(C(C)C)cc2)c1,-1.25%
22,Cc1ccccc1CSCC(=O)NC1CCCC1,2.15%
23,O=C1/C(=C/c2ccc3nccnc3c2)CC/C1=C\c1ccc2nccnc2c1,-0.503%

row,Structure (SMILES),% Inhibition @ 10 uM
1,N#CC1=C(N)SC(N)=C(C#N)C1c1ccco1,51.4%
2,c1cc(CNC2CCCCC2)ccn1,1.84%
3,COc1ccc(-n2c(=S)[nH]c3sc4c(c3c2=O)CCC4)cc1,84.1%
4,COc1ccc(C2CC(=O)N3CN(C(C)c4ccccc4)CSC3=C2C#N)cc1OC (centres unmarked),28%
5,CCOc1ccc(C2CC(=O)N3C(=C2C#N)SCC3(O)c2ccc(OCC)cc2)cc1 (centres unmarked),-0.0235%
6,O=C(NCC1CCCO1)C1CCC(CNS(=O)(=O)c2cccc3nsnc23)CC1 (centres unmarked),4.54%
7,Cc1cc(C)c(C#N)c(Cl)n1,1.27%
8,Cc1cc(C(F)(F)F)c(C#N)c(S)n1,82.2%
9,CN(C)CCN(Cc1ccccc1)c1ncnc2onc(-c3ccc(F)cc3)c12,-2.52%
10,Cn1ccc(C(=O)Nc2sc3c(c2C(N)=O)CCCCC3)n1,47%
11,O=C(NC1CCCC1)N(Cc1ccc2c(c1)OCO2)C1CCN(Cc2ccccc2)CC1,-1.41%
12,Cn1nc(C(=O)NCc2ccco2)c2c1-c1ccccc1SC2,30.8%
13,CCn1c(C)cc(/C=C2\NC(=O)N(CC(=O)Nc3ccc(F)cc3)C2=O)c1C,0.528%
14,COc1ccc(C2CC(=O)N3CN(Cc4ccccc4)CSC3=C2C#N)cc1OC (centres unmarked),6.73%
15,O=C(O)C1Nc2c(cccc2C(F)(F)F)C2C=CCC12 (centres unmarked),0.345%
16,CC(=O)NS(=O)(=O)c1ccc(NC(=O)COc2ccc(C)cc2)cc1,-0.473%
17,N#Cc1c(C(F)(F)F)cc(-c2ccccc2)nc1SCc1nc(N)nc(N2CCOCC2)n1,5.18%
18,CN(C)c1ccc(-c2c(C#N)c(S)nc3c2C(=O)CC(C)(C)C3)cc1,-2.81%
19,CC(Oc1cccc(Cl)c1)C(=O)Nc1sc2c(c1C(N)=O)CCCCC2 (centres unmarked),61.2%
20,CN(C)c1ccc(NC(=O)Nc2ccc(Cl)cc2)cc1,0.51%
21,COc1cc(C2CC(=O)N3CN(C4CCCCC4)CSC3=C2C#N)ccc1O (centres unmarked),-1.28%
22,Cc1ccc(C(C)C)c(OCC(O)CN2CC(C)OC(C)C2)c1 (centres unmarked),-1.15%
23,CS(=O)(=O)N(CC(=O)Nc1ccc2c(c1)OCCO2)c1cccc(F)c1,69.8%

row,Structure (SMILES),% Inhibition @ 10 uM
1,Cc1cc(C)c(C#N)c(S)n1,89.9%
2,COc1ccccc1N1C(=O)CC(N2CCN(C)CC2)C1=O (centres unmarked),-6.08%
3,C=CCSc1nc(N)c(C#N)c(CC)c1C#N,65.5%
4,CC[C@H](C)[C@H](NC(=O)Cc1ccncc1)C(=O)N[C@@H](CCc1ccccc1)C(=O)CO,-4.17%
5,O=C(Nc1ccccc1)c1nc2ccccc2s1,5.39%
6,CCOc1ccccc1C(=O)Nc1ccc(C(C)=O)cc1,-7.23%
7,COc1cc(OC)cc(C(=O)Nc2ccc3c(c2)oc2ccccc23)c1,-4.91%
8,CNC(=O)/C(C#N)=C/c1c(Oc2cc(C)ccc2C(C)C)nc2ccccn2c1=O,17%
9,COc1ccc2cc3cc(C(=O)NCCN(C)C)oc3nc2c1,-1.54%
10,Cc1cc(=O)n2nc(N(C)CC(=O)NCc3ccc4c(c3)OCO4)sc2n1,3%
11,CC(C)c1nc2ccccc2n1Cc1ccccc1F,1.12%
12,COc1ccc(C2CC(=O)N3CN(Cc4ccccc4)CSC3=C2C#N)c(OC)c1 (centres unmarked),32.1%
13,Cc1[nH]c2ccccc2c1CCNC(=S)NC(C)(C)C,-0.431%
14,COCCNc1nc2c(S(=O)(=O)c3ccccc3)nnn2c2ccsc12,-0.256%
15,CCOC(=O)c1c(C)nc(S)c(C#N)c1-c1ccc(OC)cc1,52.9%
16,COc1ccc2nc3sc(C(=O)NCCCN4CCCC4=O)cc3cc2c1,84.6%
17,COc1cc(/C=C2/NC(=O)N(Cc3ccccc3F)C2=O)cc(Br)c1O,63%
18,O=C(CNS(=O)(=O)c1ccc(Br)s1)N1CC=C(c2ccccc2)CC1,3.27%
19,CC(C)C(=O)NC(c1ccc(Cl)cc1)c1ccc2cccnc2c1O (centres unmarked),-8.88%
20,CC1C(C#N)=C(SCc2ccccc2)N=C2CC(C)(C)CC(O)=C21 (centres unmarked),55.4%
21,O=C(NCC1(c2ccccc2)CCCC1)c1noc2c1COc1ccccc1-2,47.2%
22,OC(Cn1ccnc1)(c1ccc(F)cc1)c1ccccn1 (centres unmarked),2.62%
23,O=C1C(S(=O)c2ccc(Cl)cc2)=C(O)c2cccc3cccc1c23 (centres unmarked),77.5%

# — PMC6919601, “Identification of Plasmodium dipeptidyl aminopeptidase allosteric inhibitors by high throughput screening” (PLoS ONE, 2019)
